Inconclusive results are not listed. Calls of active or inactive are those of the source. The calls were made as follows: active = hit-call score of the fitted dose curve at least 0.9, where 1 is the maximum; inconclusive = response in the unintended direction; inactive = score below 0.9.

Broadly, the AC50 is the concentration giving half of the maximal activity seen.

This test deals with human Serotonin, 5-Hydroxytryptamine Receptor 5A (5HT5A), HTR5A (gene 3361) (UniProt P47898). Nature of the test: NVS_GPCR_h5HT5A: NovaScreen (NVS) G Protein-Coupled Receptor Assay for human Serotonin, 5-Hydroxytryptamine Receptor 5A (5HT5A) (AID 2283251). As to the method: NVS_GPCR_h5HT5A is a biochemical, single-readout assay that uses extracted gene-proteins from HEK293 in a cell-free assay. Measurements were taken 1 hour after chemical dosing in a 96-well plate.NVS_GPCR_h5HT5A is one of one assay component(s) measured or calculated from the NVS_GPCR_h5HT5A assay. It is designed to make measurements of radioligand binding, a form of binding reporter, as detected with scintillation counting signals by Filter-based radiodetection technology.Data from the assay component NVS_GPCR_h5HT5A was analyzed into 1 assay endpoint. This assay endpoint, NVS_GPCR_h5HT5A, was analyzed in the positive analysis fitting direction relative to DMSO as the negative control and baseline of activity. Using a type of binding reporter, loss-of-signal activity can be used to understand changes in the binding as they relate to the gene HTR5A. Furthermore, this assay endpoint can be referred to as a primary readout, because the performed assay has only produced 1 assay endpoint. To generalize the intended target to other relatable targets, this assay endpoint is annotated to the gpcr intended target family, where the subfamily is rhodopsin-like receptor.
human Serotonin, 5-Hydroxytryptamine Receptor 5A (5HT5A), HTR5A (gene 3361), sequence (P47898 whole entry, looked up): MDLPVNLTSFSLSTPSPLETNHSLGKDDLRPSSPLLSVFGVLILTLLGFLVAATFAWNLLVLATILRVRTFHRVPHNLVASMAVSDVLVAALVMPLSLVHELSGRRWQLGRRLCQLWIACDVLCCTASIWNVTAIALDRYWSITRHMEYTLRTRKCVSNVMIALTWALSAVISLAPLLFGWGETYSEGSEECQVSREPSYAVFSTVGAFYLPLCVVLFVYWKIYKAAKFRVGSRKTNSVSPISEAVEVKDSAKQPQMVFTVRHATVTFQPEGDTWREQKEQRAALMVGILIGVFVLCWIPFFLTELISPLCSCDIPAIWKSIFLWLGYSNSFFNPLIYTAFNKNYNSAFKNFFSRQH
Binding assays used specific radioligands (tritiated, iodinated) with non-radioactive competitive displacement ligands in agonist or antagonist protocols (as indicated) and various reference compounds and inhibitors to titrate specific binding to receptors and transporters. Most enzyme assays (CYPs, kinases, phosphatases, proteases, HDACs) used recombinant protein and specific substrates (fluorescence mostly, some colorimetric and radioactive) and inhibitors, followed by a biochemical separation of substrate and product. All assays for the biochemical HTS were initially run in duplicate at a single concentration (10 uM for CYP450 assays and 25 uM for all others). […] Each assay was run with positive and negative controls, and concurrent controls on every plate. The follow-up (secondary) screen tested active chemical-pairs in concentration series, as well as a few additional assays not tested in the primary screen, some selected negative inactives, and several cases re-run in the concentration series for confirmatory purposes.
In the case of `CN1CCN(c2ccccc2/C=C2\SCCN(c3ccc(Cl)c(Cl)c3)C2=O)CC1`, the AC50 is 0.302 µM (active). Regarding `CCN(CC)CCNc1ccc(CNC=O)c2sc3ccc(OC)cc3c(=O)c12`, the AC50 was 4.96 µM (active). `O=C(O)Cc1cc(I)c(Oc2cc(I)c(O)c(I)c2)c(I)c1`: the result was inactive.

`NC(=O)N1C(=O)C(C(=O)c2cc(Cl)cs2)c2cc(F)c(Cl)cc21` (stereo unspecified): the AC50 is 41.3 µM (active). As for `CCCOc1sc(C(=O)N2CCC(c3cc(CN)ccc3F)CC2)c(C)c1Br`, the AC50 is 15.1 µM (active). Take `CC(=O)NC1(c2cccc(F)c2)CCN(CC[C@@]2(c3ccc(Cl)c(Cl)c3)CN(c3ccccc3)C(=O)CO2)CC1`: the AC50 is 28.3 µM (active).

Consider `CC[C@H](c1ccc(O)cc1)[C@@H](CC)c1ccc(O)cc1`, for which the AC50 was 1.69 µM (active). As for `CCC(=C(c1ccc(O)cc1)c1ccc(OCCN(C)C)cc1)c1ccccc1`, the half-maximal activity concentration (AC50) was 3.32 µM (active). As to `Cc1oc(-c2ccccc2)nc1CCOc1ccc(C[C@H](Nc2ccccc2C(=O)c2ccccc2)C(=O)O)cc1`, the half-maximal activity concentration (AC50) is 9.5 µM (active).

Consider `CCCCCCCCCCCCc1ccccc1S(=O)(=O)O`, for which the AC50 is 6.39 µM (active). With `NC(=O)N(O)[C@@H]1C=C[C@H](Oc2cccc(Oc3ccc(F)cc3)c2)C1`, the half-maximal activity concentration (AC50) was 14 µM (active).

The values are drawn from PubChem BioAssay (EPA / NIEHS).
